Screening data: PubChem BioAssay, several laboratories
Compounds with a hit are over-represented: about 22% of the library has one in this group of screens.
CYP2C9 inhib: blocks human cytochrome P450 2C9; AID 777; inhibition, % at 5 µM; CYP2C9 Supersomes, luciferin-H conversion, luminescence; 20% of 96,000 active; P11712;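 active means blocking of liver enzyme CYP2C9 beyond about 50% at 5 µM, limit read from the data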
CYP2C19 inhib: inhibitors of human CYP2C19; P33261; CYP2C19 Supersomes, luciferin-H EGE luminescence, 30 min; inhibition, % at 5 µM; 21% of 96,000 active; AID 778;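 active means CYP2C19 inhibition above a set limit at 5 µM in the primary screen, cut at about 50% in these data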;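 further: plate controls were negative control wells for no effect and 2.5 mM tranylcypromine positive control for full effect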
Target sequence (P33261 whole entry, looked up): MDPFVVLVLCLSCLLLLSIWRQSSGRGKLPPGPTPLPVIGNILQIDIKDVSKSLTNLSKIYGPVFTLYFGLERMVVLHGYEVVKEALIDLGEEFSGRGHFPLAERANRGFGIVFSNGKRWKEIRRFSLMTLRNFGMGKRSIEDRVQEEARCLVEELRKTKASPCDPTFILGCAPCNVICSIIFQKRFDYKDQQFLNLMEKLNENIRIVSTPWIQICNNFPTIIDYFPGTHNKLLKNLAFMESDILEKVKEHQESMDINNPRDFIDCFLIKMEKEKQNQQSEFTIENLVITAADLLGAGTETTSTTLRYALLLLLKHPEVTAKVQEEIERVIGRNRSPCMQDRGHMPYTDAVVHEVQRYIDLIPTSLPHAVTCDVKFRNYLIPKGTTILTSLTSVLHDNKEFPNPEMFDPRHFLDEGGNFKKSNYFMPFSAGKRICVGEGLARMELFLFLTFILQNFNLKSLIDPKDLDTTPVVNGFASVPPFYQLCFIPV
CYP2C19 activ: activators of human cytochrome P450 2C19. 96,000 tested, under 10 active. activation factor at 5 µM. recombinant CYP2C19, luciferin-H EGE luminescence; hits give high values; 0 = fully inhibited enzyme, 1 = untreated enzyme;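 active means activation factor of at least 2 at 5 µM in the primary screen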;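 further: 0 = wells with 2.5 mM tranylcypromine and 1 = vehicle-only wells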
E-sel TNF inh: TNF alpha driven E-selectin expression inhibition | 0.71% of 120,000 active | inhibition, % at 2 µM | AID 1246 | HUVEC TNFa-induced E-selectin immunofluorescence, high content;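 active means inhibition above the batch mean plus 3 SD, and confirmed as a hit on visual image review, cut at about 43% in these data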;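 further: 0% = TNF-stimulated DMSO wells and 100% = unstimulated control wells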
F-actin modifier: alters cytoskeleton assembly in HUVEC cells. HUVEC TNFa F-actin phalloidin imaging, high content. 0.18% of 91,000 active. inhibition, % at 2 µM. AID 836;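 active means inhibition above the batch mean plus 3 SD and confirmed as a hit by visual image inspection, cut at about 30% in these data, passing the limit was not always enough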
CYP2C9 activ: increases human cytochrome P450 2C9 activity; P11712; recombinant CYP2C9, luciferin-H conversion, luminescence; hits give high values; factor 1 = untreated enzyme, 0 = blocked; 1.4% of 96,000 active; activation factor at 5 µM;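 active means activation factor of 2 or more for CYP2C9 at a 5 µM dose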;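 further: 0 = sulfaphenazole-blocked wells and 1 = vehicle-only wells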
* marks the source's active call; other numbers are inactive results.

Cc1ccc(C(=O)Oc2csc(=S)n2C(=O)c2ccc(C)cc2)cc1 was read as CYP2C9 inhib 34.0, CYP2C19 inhib 11.5, CYP2C19 activ 0.9, E-sel TNF inh -0.6, F-actin modifier 5.2 and CYP2C9 activ 0.7.
For FCCCOc1ccc(-c2nccc(-c3ccc(F)cc3)n2)cc1 the results were CYP2C9 inhib 80.9*, CYP2C19 inhib 53.5*, CYP2C19 activ 0.5, E-sel TNF inh -9.4, F-actin modifier 5.9 and CYP2C9 activ 0.2.
For COc1ccccc1-c1nnc(NC(=O)c2ccccc2F)o1 the results were CYP2C9 inhib 63.7*, CYP2C19 inhib -4.3, CYP2C19 activ 1, F-actin modifier -3.3 and CYP2C9 activ 0.4.
For CC(C)OCCCNS(=O)(=O)c1ccc2ccccc2c1 the results were CYP2C9 inhib -236.6, CYP2C19 inhib 38.8, CYP2C19 activ 0.6, E-sel TNF inh -3.6, F-actin modifier 1.9 and CYP2C9 activ 3.4*.
For Cc1nn(Cc2ccc(C(=O)NC3CCCCC3)o2)c(C)c1Br the results were CYP2C9 inhib 50.1*, CYP2C19 inhib 75.6*, CYP2C19 activ 0.2, E-sel TNF inh -12.6, F-actin modifier 2.9 and CYP2C9 activ 0.5.
CCCn1c(SCC(=O)Nc2sc(C)c(C)c2C(=O)OC)nc2c1c(=O)n(C)c(=O)n2C was read as CYP2C9 inhib 12.0, CYP2C19 inhib 16.4, CYP2C19 activ 0.8 and CYP2C9 activ 0.9.
N#Cc1c(N)nc2c(c1-c1ccncc1)CCCC2 was read as CYP2C9 inhib 34.0, CYP2C19 inhib 76.4*, CYP2C19 activ 0.2, F-actin modifier -14.2 and CYP2C9 activ 0.7.
Screening CS(=O)(=O)N(CC(=O)N1CCN(c2ccccc2F)CC1)c1cc(C(F)(F)F)ccc1Cl returned CYP2C9 inhib -76.4, CYP2C19 inhib 28.6, CYP2C19 activ 0.7, E-sel TNF inh 12.4, F-actin modifier -17.5 and CYP2C9 activ 1.8.
For Cc1cc(C)nc(N/N=C/c2cc3c(cc2[N+](=O)[O-])OCO3)n1 the results were E-sel TNF inh 2.2.
Screening O=C(Cc1nc(-c2ccc([N+](=O)[O-])cc2)cs1)Nc1ccccc1 returned CYP2C9 inhib 62.5*, CYP2C19 inhib 29.7, CYP2C19 activ 0.7, E-sel TNF inh -14.8, F-actin modifier -3.5 and CYP2C9 activ 0.4.
`CCOC(=O)c1cc(CC)sc1NC(=O)c1cc(OC)c(OC)c(OC)c1` gave CYP2C9 inhib 61.8*, CYP2C19 inhib 13.7, CYP2C19 activ 0.9, E-sel TNF inh 10.0, F-actin modifier 5.6 and CYP2C9 activ 0.4.
CCOCCc1nnc(NC(=O)Cc2ccccc2)s1 was read as CYP2C9 inhib 12.6, CYP2C19 inhib 16.2, CYP2C19 activ 0.8, E-sel TNF inh -11.9, F-actin modifier -4.2 and CYP2C9 activ 0.9.
Screening O=C1NCCN1C(=O)c1cccc(Cl)c1 returned CYP2C9 inhib 1.8, CYP2C19 inhib 2.4, CYP2C19 activ 1, F-actin modifier -33.0 and CYP2C9 activ 1.
Screening CC1(C)NC(C)(C)C(O)(C(N)=O)C1=O (configuration not stated) returned CYP2C9 inhib -22.0, CYP2C19 inhib -3.5, CYP2C19 activ 1, E-sel TNF inh 13.8, F-actin modifier 10.0 and CYP2C9 activ 1.2.
Screening CCn1nc(C(=O)NCCc2ccc(S(N)(=O)=O)cc2)c2ccccc2c1=O returned CYP2C9 inhib 4.1, CYP2C19 inhib -14.1, CYP2C19 activ 1.1, E-sel TNF inh 17.6 and CYP2C9 activ 1.
`COc1ccccc1C(=O)Nc1ccc(N2CCN(Cc3ccccc3)CC2)cc1` gave CYP2C9 inhib -145.3, CYP2C19 inhib 7.1, CYP2C19 activ 0.9, E-sel TNF inh -5.8, F-actin modifier 6.5 and CYP2C9 activ 2.5*.
Screening COC(=O)CSC(C)C(=O)Nc1nnc(C(C)C)s1 (configuration not stated) returned E-sel TNF inh 5.3.
COc1ccccc1Cc1nc(-c2ccc(Br)o2)no1 was read as CYP2C9 inhib 32.2, CYP2C19 inhib 90.0*, CYP2C19 activ 0.1, F-actin modifier -0.9 and CYP2C9 activ 0.7.
`CCn1cc(C(=O)NCC2CCCO2)c(=O)c2cc(S(=O)(=O)N3CCC(C)CC3)ccc21` (configuration not stated) gave CYP2C9 inhib 43.6, CYP2C19 inhib -1.1, CYP2C19 activ 1, E-sel TNF inh 3.2, F-actin modifier -39.3 and CYP2C9 activ 0.6.
`O=S(=O)(c1ccc(N2CCCC2c2nc3ccccc3s2)nc1)N1CCOCC1` (configuration not stated) gave CYP2C9 inhib 86.4*, CYP2C19 inhib 88.6*, CYP2C19 activ 0.1, E-sel TNF inh -12.4, F-actin modifier 45.6 and CYP2C9 activ 0.1.
`CCOC(=O)C1=C(C)n2c(s/c(=C3\C(=O)Nc4ccccc43)c2=O)=NC1c1ccc(OC)cc1` (configuration not stated) gave E-sel TNF inh -1.1.
Screening COc1ccc(OC)c(NS(=O)(=O)c2ccc(Br)s2)c1 returned E-sel TNF inh -24.0.
Screening Cc1ccc(NC(=S)N(N)CCO)cc1 returned E-sel TNF inh 0.0.
CSc1nnc2c3ccccc3n(CCc3ccccc3)c2n1 was read as CYP2C9 inhib 8.9, CYP2C19 inhib 60.9*, CYP2C19 activ 0.4, E-sel TNF inh 40.2 and CYP2C9 activ 0.9.
For CN1CCN(C(=O)c2ccc(Cl)c(S(=O)(=O)N3CCCCC3)c2)CC1 the results were CYP2C9 inhib 10.7, CYP2C19 inhib 24.3, CYP2C19 activ 0.8, E-sel TNF inh -30.8 and CYP2C9 activ 0.9.
`COCCNc1nnc(SCC(=O)c2ccc3c(c2)OCO3)s1` gave CYP2C9 inhib 26.5, CYP2C19 inhib 53.4*, CYP2C19 activ 0.5, F-actin modifier 11.8 and CYP2C9 activ 0.7.
`Nc1ccc(C(=O)OCc2nc3ccccc3[nH]2)cc1` gave CYP2C9 inhib 9.0, CYP2C19 inhib 80.9*, CYP2C19 activ 0.2, E-sel TNF inh -4.6, F-actin modifier 10.4 and CYP2C9 activ 0.9.
For Cc1cc(/C=C(\C#N)C(=O)OCC(=O)NC(=O)NC(C)(C)C)c(C)n1CCC(C)C the results were CYP2C9 inhib 97.8*, CYP2C19 inhib 92.3*, CYP2C19 activ 0.1, E-sel TNF inh 5.9, F-actin modifier -9.1 and CYP2C9 activ 0.
For CCOc1cc(/C=C(/C#N)c2nc3ccccc3[nH]2)ccc1Oc1ccc([N+](=O)[O-])cn1 the results were CYP2C9 inhib 12.9, CYP2C19 inhib 4.3, CYP2C19 activ 1, E-sel TNF inh -1.3, F-actin modifier -7.3 and CYP2C9 activ 0.9.
CCCCOC(=O)C1=C(C)NC(=O)NC1c1ccc([N+](=O)[O-])s1 (configuration not stated) was read as E-sel TNF inh 7.4.
`CN(CCNC(=O)C1CCN(S(=O)(=O)c2cnc[nH]2)CC1)Cc1ccccc1` gave CYP2C9 inhib 52.3*, CYP2C19 inhib 39.7, CYP2C19 activ 0.6, F-actin modifier -3.0 and CYP2C9 activ 0.5.
Cc1ccc(N2C(=O)C3C4C=CC(C4)C3C2=O)cc1 (configuration not stated) was read as CYP2C9 inhib 18.4, CYP2C19 inhib 46.7, CYP2C19 activ 0.5, F-actin modifier 19.5 and CYP2C9 activ 0.8.
